Source: PMC4336329 (PLoS ONE, 2015)
About 2,200 (0.71%) of roughly 310,000 compounds showed an effect of 50% or more. Effects have a minus sign here. Shown is part of a subset that was picked to be rich in strong results.

Biological target: human ether-à-go-go-related gene (hERG) potassium channel (human, UniProt Q12809)
Experiment: primary screen, population patch clamp on CHO cells stably expressing hERG; higher = less effect of the substance

human ether-à-go-go-related gene (hERG) potassium channel, sequence (Q12809 whole entry, looked up): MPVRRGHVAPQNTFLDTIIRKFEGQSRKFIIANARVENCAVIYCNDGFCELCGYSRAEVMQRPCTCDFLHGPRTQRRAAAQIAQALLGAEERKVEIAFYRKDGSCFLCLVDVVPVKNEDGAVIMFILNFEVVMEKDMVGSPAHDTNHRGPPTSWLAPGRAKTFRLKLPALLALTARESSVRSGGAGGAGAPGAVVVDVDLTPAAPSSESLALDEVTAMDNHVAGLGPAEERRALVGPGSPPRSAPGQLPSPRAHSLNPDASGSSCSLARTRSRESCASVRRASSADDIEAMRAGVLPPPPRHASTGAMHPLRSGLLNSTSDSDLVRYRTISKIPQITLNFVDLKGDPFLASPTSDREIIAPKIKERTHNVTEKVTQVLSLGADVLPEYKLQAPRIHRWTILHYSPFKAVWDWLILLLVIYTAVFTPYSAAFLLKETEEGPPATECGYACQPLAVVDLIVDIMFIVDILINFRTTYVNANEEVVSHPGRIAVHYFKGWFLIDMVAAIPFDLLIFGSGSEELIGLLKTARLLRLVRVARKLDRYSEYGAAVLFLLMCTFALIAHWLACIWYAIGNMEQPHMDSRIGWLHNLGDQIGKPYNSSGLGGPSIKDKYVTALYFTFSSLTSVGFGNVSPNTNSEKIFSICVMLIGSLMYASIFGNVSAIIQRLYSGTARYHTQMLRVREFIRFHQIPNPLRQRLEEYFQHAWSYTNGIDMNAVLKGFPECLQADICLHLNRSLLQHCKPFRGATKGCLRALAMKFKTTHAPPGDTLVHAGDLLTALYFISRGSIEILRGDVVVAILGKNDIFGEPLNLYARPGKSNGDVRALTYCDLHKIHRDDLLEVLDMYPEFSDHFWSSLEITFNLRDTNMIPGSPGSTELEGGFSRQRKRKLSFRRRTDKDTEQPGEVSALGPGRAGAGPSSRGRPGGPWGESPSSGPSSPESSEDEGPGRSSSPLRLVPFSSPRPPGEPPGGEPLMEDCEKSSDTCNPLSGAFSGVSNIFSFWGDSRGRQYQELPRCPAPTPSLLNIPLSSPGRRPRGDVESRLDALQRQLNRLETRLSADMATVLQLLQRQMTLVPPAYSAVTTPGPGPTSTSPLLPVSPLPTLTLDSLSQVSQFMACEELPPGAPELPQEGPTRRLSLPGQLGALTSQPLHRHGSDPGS

SMILES | hERG current change (%, negative = inhibition) at 1uM
COc1ccc(CCN(C)CC(O)COc2c(C)ccc(C)c2C)cc1OC (stereo not drawn) | -68.7%
Cc1ccc2nc(N3CCN(C(=O)c4ccc(F)cc4)CC3)c(C#N)cc2c1 | -56.8%
O=S(=O)(c1cccc(-c2nnc(SCc3nc4ccccc4s3)o2)c1)N1CCOCC1 | -2.26%
CCc1ccc(CNC(=O)Cn2nc(-c3ccccc3)ccc2=O)cc1 | 8.46%
O=[N+]([O-])c1ccc(CN2CCOCCOCCOCC2)cc1 | -20.5%
COc1ccc(CN2CCN(CCCc3ccccc3)CC2)c(OC)c1 | -64.9%
Cc1cccc(CS(=O)(=O)Cc2ccc(C(=O)N3CCC4(CC3)OCCO4)o2)c1 | 10%
COC(=O)c1cc2ccsc2n1Cc1ccccc1F | -2.01%
[Cl-].[NH3+]CCCn1c(C(=O)c2ccc(Cl)cc2)c2ccc([N+](=O)[O-])cc2[n+]1[O-] | -47.1%
COc1cc(/C=N/Nc2nn3cnnc3c3ccccc23)ccc1O | 20.3%
CN1CCN(c2nc(-c3ccc(Cl)c(Cl)c3)nc3ccccc23)CC1 | 9.87%
CCc1ccc(-c2nc(CN3CCC(C(=O)NCCc4ccc(OC)c(OC)c4)CC3)c(C)o2)cc1 | -40%
O=C(NCCS(=O)(=O)N1CCC2(CC1)OCCO2)c1ccc(F)cc1 | 13.2%
Cc1cc2oc(=O)cc(CN3CCN(Cc4ccccc4)CC3)c2cc1O | -12.5%
COc1ccc(CN2CCN(Cc3ccc(C(F)(F)F)cc3)CC2)c(OC)c1.O=C(O)C(=O)O | -66.6%
CCOC(=O)N1CCN(Cc2cc(=O)oc3cc4c(cc23)CCC4)CC1 | -3.49%
CCOC(=O)C1CCN(c2ccc(Cl)nn2)CC1 | 0.0696%
CCOC(=O)Cn1nnnc1C(CC)N(Cc1ccccc1)Cc1cc2cc(C)ccc2[nH]c1=O (stereo not drawn) | -2.05%
C1CCN(c2nc(N3CCCCC3)nc(N3CCNCC3)n2)CC1 | 2.68%
COc1ccccc1N1CCN(CCN(C(=O)C2CCCCC2)c2ccccn2)CC1.O=C(O)/C=C\C(=O)O | 4.2%

SMILES | hERG current change (%, negative = inhibition) at 1uM
CSCC(=O)N1CCCC(N2CCN(c3ccc(F)cc3)CC2)C1 (stereo not drawn) | 0.918%
CC(=O)NC(NC(C)=O)c1ccc(Br)cc1 | -1.9%
COc1ccc(CN(CCN(C)C)c2ccccn2)cc1.O=C(O)/C=C\C(=O)O | -0.0995%
NC(=O)c1ccccc1NC(=O)CN1CCN(Cc2ccccc2)CC1 | -77.7%
O=C(CCl)NN=C(c1ccccc1)c1ccccc1 | 5.28%
Cc1sc2ncn(Cc3ccccc3F)c(=O)c2c1C | 1.65%
COc1ccc(N2CCN(CC(O)COc3cc(C)ccc3C)CC2)cc1.Cl (stereo not drawn) | -9.86%
Cc1nc2ccc(Br)cc2c2c1CC(CO)O2 (stereo not drawn) | 15.9%
COc1ccc(S(=O)(=O)NCC(c2cccnc2)N2CCN(Cc3ccccc3)CC2)cc1 (stereo not drawn) | -26.7%
COc1ccc(C(=O)NC2CC2)cc1OC1CCN(C(C)CSC)CC1 (stereo not drawn) | -54.2%
Br.CCCCCN1C2=NCCN2c2ccccc21 | -58.9%
CCn1c(=O)c(C(=O)CN2CCN(Cc3ccc4c(c3)OCO4)CC2)c(N)n(Cc2ccccc2)c1=O | -67.4%
Cn1c(=O)n(C)c2cc(S(=O)(=O)NCC(=O)O)ccc21 | 4.84%
CCOc1ccccc1OCC(=O)OCC(=O)c1c(N)n(CC(C)C)c(=O)n(C)c1=O | -9.86%
Cl.O=C(c1ccco1)N1CCN(CCCCOc2ccc(F)cc2)CC1 | -74.8%
Clc1ccc2[nH]c3c(NCC4CCCO4)ncnc3c2c1 (stereo not drawn) | -3.05%
Nc1nc(N)c(N=Nc2ccc(C(=O)O)cc2)c(N)n1 | 8.04%
CC(=O)NCCC(=O)Nc1nc2ccc(Oc3ccccc3)cc2s1 | 2.19%
CCN(CC)S(=O)(=O)c1cccc(C(=O)NCCc2ccccc2)c1 | -5.67%
CCc1ccccc1N(CC(=O)NC1CCCCC1)C(=O)CCC(=O)Nc1ccccn1 | 12.3%

SMILES | hERG current change (%, negative = inhibition) at 1uM
CC(=O)N1CCN(C(=O)COc2ccc(Br)cc2)CC1 | 3.21%
CCN1CCN(CC2COc3ccccc3O2)CC1.Cl (stereo not drawn) | 7.79%
CCOc1ccccc1NC1c2ccccc2C(=O)N1Cc1ccco1 (stereo not drawn) | 7.42%
COc1ccc(C(CCN2CCCC2)c2c(O)cc(OC)cc2OC)cc1 (stereo not drawn) | -21.1%
Cc1c(N=C/C=C2/N(C)c3ccccc3C2(C)C)c(=O)n(-c2ccccc2)n1C | -5.46%
CCN(CC)CCN1C(=O)c2ccccc2NC1c1ccc(F)cc1 (stereo not drawn) | -30.5%
CC(=O)Nc1ccc2oc(C)nc2c1 | 22.4%
O=C(CN1CCN(S(=O)(=O)c2ccc(F)c(F)c2)CC1)Nc1ccccc1C(=O)NC1CC1 | -23.7%
COc1ccc(CC[NH+](C)CCCN2CC(c3ccccc3)CC2=O)cc1OC.O=C([O-])C(=O)[O-] (stereo not drawn) | -61.9%
CCOc1ccc(NC(=O)CN2CCN(CC(=O)Nc3ccc(F)c(F)c3)CC2)cc1 | -87.9%
Cc1ccc(C)c(-n2c(-c3cccnc3)n[nH]c2=S)c1 | 18.2%
CN(Cc1cccc(-n2cccn2)c1)Cc1cn(C)nc1-c1ccccc1F | 16.7%
CC[n+]1ccc(C(=O)NCc2ccccc2)cc1.[Cl-] | 12.3%
CCCCOc1ccc(CN(C)c2ncnc(N)n2)cc1 | -1.16%
O=C(CN1CCN(c2ccc(F)cc2)CC1)Nc1ccc(-n2cnnn2)cc1 | 8.42%
O=C(c1ccccc1F)N1CCN(c2ccc([N+](=O)[O-])c3ncccc23)CC1 | -38.7%
Cc1ccc(OCCNC(=O)CNC(=O)c2ccc(C)c(C)c2)cc1 | 4.24%
CN1CCC(=O)N([C@H](CSc2ccccc2)c2ccccc2)CC1 | -46.4%
Cc1cccc(Cn2c(SCCN3CCCCC3)nc3c2c(=O)[nH]c(=O)n3C)c1 | -80.7%
CC[n+]1c(/C=C/Nc2ccccc2)sc2ccccc21.[I-] | -62.8%
